aGlu spleen mod = qHTS Assay for Inhibitors and Activators of Human alpha-Glucosidase From Spleen Homogenate; Lysosomal alpha-glucosidase (Homo sapiens), P10253; 0.006% of 240,000 active; Potency, µM (doses to about 79.9 µM), for inactives: top-dose activity change, negative = inhibition, actives largely listed as inhibitors; AID 2112, 2009; human spleen homogenate, 4-MU-alpha-glucoside fluorescence;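 note: potency is the fitted concentration of half-maximal effect; 0% = enzyme with vehicle and -100% = no enzyme basal signal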
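AC50 values come from Hill-equation fits of concentration-response data, normalized to no-enzyme and full-activity controls. Enzyme source: 1 ug human spleen homogenate; 1 mM fluorogenic 4-MU glucoside, pH 5.0 citrate buffer, 37 C, 40 min.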
N370S GC mod = qHTS Assay for Inhibitors and Activators of N370S glucocerebrosidase as a Potential Chaperone Treatment of Gaucher Disease; N370S GC spleen homogenate, 4MU-glucoside fluorescence; 0.092% of 330,000 active; Potency, µM (highest dose often 59.4 µM), without a hit: top-dose activity change, negative = inhibition, hits mostly inhibitors; AID 2101, 2009; Lysosomal acid glucosylceramidase (Homo sapiens), P04062;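 note: potency is the fitted concentration of half-maximal effect; 0% = full enzyme activity and -100% = no enzyme basal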
GLA inh pH 4.5 = qHTS Assay for Inhibitors of Human alpha-Galactosidase at pH 4.5. purified enzyme, 4-MU-alpha-Gal fluorescence, pH 4.5. activity change, negative = inhibition, % at 105 µM. 230,000 tested, under 10 active;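 note: 0% = full activity with enzyme and -100% = basal without enzyme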
Target sequence (P06280 whole entry, looked up): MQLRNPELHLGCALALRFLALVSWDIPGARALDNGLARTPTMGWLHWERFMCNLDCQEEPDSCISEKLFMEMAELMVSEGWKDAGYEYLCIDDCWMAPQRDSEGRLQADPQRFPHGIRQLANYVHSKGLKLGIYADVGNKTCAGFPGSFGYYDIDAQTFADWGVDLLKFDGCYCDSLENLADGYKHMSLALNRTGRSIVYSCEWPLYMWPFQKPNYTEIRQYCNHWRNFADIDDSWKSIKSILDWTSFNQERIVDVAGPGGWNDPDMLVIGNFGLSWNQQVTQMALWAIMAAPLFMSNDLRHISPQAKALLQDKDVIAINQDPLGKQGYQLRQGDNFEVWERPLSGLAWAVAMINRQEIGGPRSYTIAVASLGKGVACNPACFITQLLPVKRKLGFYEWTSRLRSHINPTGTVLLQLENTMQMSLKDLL
GAA glycogen = qHTS Assay for Inhibitors and Activators of Human alpha-Glucosidase Cleavage of Glycogen; Potency, µM (doses to about 76.4 µM), without a hit: at the top dose activity change, negative = inhibition, hits mostly inhibitors; 0.38% of 300,000 active; Lysosomal alpha-glucosidase (Homo sapiens), P10253; recombinant GAA, glycogen substrate, Amplex Red glucose oxidase fluorescence; AID 2100, 2009;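 note: potency is the fitted concentration of half-maximal effect; 0% = full enzyme reaction and -100% = no-enzyme basal signal; the screen sought inhibitors and activators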
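Natural-substrate format: glycogen cleavage by 4 nM human enzyme, glucose read by Amplex Red coupling (Ex 573, Em 610 nm). Normalized to enzyme and no-enzyme controls.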
GLA spleen mod = qHTS Assay for Inhibitors and Activators of Human alpha-Galactosidase From Spleen Homogenate; Alpha-galactosidase A (Homo sapiens), P06280; human spleen homogenate, 4MU-alpha-Gal fluorescence, 40 min; Potency, µM (top dose mostly 80 µM), inactives show at the highest dose activity change, negative = inhibition, actives largely listed as inhibitors; 0.008% of 240,000 active; AID 2107, 2009;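 note: potency is the fitted concentration of half-maximal effect; 0% = enzyme with vehicle and -100% = no enzyme basal signal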
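qHTS titration in buffer at pH 5.0. Alpha-galactosidase activity in spleen homogenate was measured via 4-methylumbelliferone release from 1 mM fluorogenic substrate after 40 min at 37C and a pH 10 stop. AC50 came from Hill fits of control-normalized data.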
GAA inhib = qHTS Assay for Inhibitors of Human alpha-Glucosidase as a Potential Chaperone Treatment of Pompe Disease | Lysosomal alpha-glucosidase (Homo sapiens), P10253 | purified human GAA, 4-MU-alpha-glucoside fluorescence | Potency, µM (doses to about 76.9 µM), for inactives: at the highest dose activity change, negative = inhibition, usual class: inhibitors | 0.005% of 200,000 active | AID 1466, 2008;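 note: potency is the fitted concentration of half-maximal effect; plate controls were uninhibited enzyme wells for no effect and no-enzyme background for full effect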
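Fluorescence at Ex 365/Em 440 nm from 4-methylumbelliferone reported enzyme activity after 20 min at room temperature. Reactions used 4 nM enzyme and 400 uM substrate at pH 5.0; curves fitted with the Hill equation.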
* marks the source's active call; other numbers are inactive results; ? = inconclusive; . = no result given; [ ] = dose if it differs, or a comment. This is a sample that favours compounds with a hit; in the whole collection about 0.43% have one here. Calls come from the whole dose curve; as a rule, active = well fitted curve in the direction sought with a large enough effect; inconclusive = small, poorly fitted or top-dose-only effect, or another doubt; inactive = no such curve, though single readings can be large; an effect the other way counts as inactive or inconclusive.

SMILES	aGlu spleen mod	N370S GC mod	GLA inh pH 4.5	GAA glycogen	GLA spleen mod	GAA inhib
COC(=O)C1=C(C)N(Cc2ccc(C)cc2)C(=O)/C1=C\c1ccc(O)c(OC)c1	-5%	-27%	0	28µM*	-3%	-9%
CCCOc1cccc(-c2nn(-c3ccccc3)cc2/C=C(\C#N)C(=O)NCCCn2ccnc2)c1	-17%	-24%	-13	-11%	8%	-9%
Fc1ccccc1-c1nc(NCc2ccco2)c2ccccc2n1	1%	11µM*	0	-15%	-4%	4%
COc1cccc(C(=O)/C=C/Nc2cc(C)ccc2O)c1	-17%	0%	-14	28µM*	2%	-5%
C[C@@H]1C(=O)N(S(=O)(=O)c2ccccc2[N+](=O)[O-])[C@H]1c1ccc(-c2ccccc2)cc1	9%	-6%	.	.	7%	.
C(=N\Nc1nc2ccccc2[nH]1)/c1cccc2cccnc12	-6%	-29%	2	35µM*	0%	-13%
Cc1cc(I)ccc1Nc1c(C(=O)NOCC2CC2)cc(F)c(F)c1F	7%	-4%	.	.	0%	.
CN(C)c1ccc(NC(=O)N2CCOCC2)cc1	10%	7%	2	13µM*	8%	2%
O=C1OC2(c3cc(I)c(O)c(I)c3Oc3c2cc(I)c(O)c3I)c2c(Cl)c(Cl)c(Cl)c(Cl)c21	1%	0%	.	.	8%	.
O=C(NN=C1C2CC3CC(C2)CC1C3)c1cc(Cl)ccc1O	4%	0%	-1	13µM*	11%	-3%
Cc1cc(C)cc(N2CCn3c2nc2c3c(=O)n(Cc3ccc(Cl)cc3)c(=O)n2C)c1	.	.	.	-5%[76.3 µM]	.	.
CC(=O)OCOC(=O)CNc1ccccc1OCCOc1ccccc1NCC(=O)OCOC(C)=O	-1%	0%	.	.	-6%	.
Cc1c(N=Cc2ccc[nH]2)c(=O)n(-c2ccccc2)n1C	2%	3%	0	22µM*	2%	1%
CCOc1ccccc1NC(=O)CN1C(=O)COc2ccc(S(=O)(=O)N3CCCCCC3)cc21	.	.	.	7%[76.3 µM]	.	.
Cc1ccc(NC(=O)CSc2nnc(C)c(=O)[nH]2)cc1	.	.	.	-7%[76.3 µM]	.	.
Cc1ccc(S(=O)(=O)N2CCN(CC(=O)N/N=C/c3ccc(C)o3)CC2)cc1	-9%	-5%	-1	-24%	7%	?
CCOC(=O)C1CCCN(c2c(C(=O)c3ccc(OCC)cc3)cnc3ccccc23)C1 (configuration not stated)	.	.	.	11µM*	.	.
Oc1ccc(Nc2ccnc3cc(Cl)ccc23)cc1	-10%	?	-12	13µM*	6%	.
O=C(c1ccc2c(c1)N(Cc1ccc(Cl)cc1)C(=O)c1ccccc1S2(=O)=O)N1CCCCCC1	.	.	.	4%[76.3 µM]	.	.
COc1ccc(Br)cc1/C=N/N1C(=O)CSC1=S	.	-2%	.	5%	.	.
O=S(=O)(c1ccc(Cl)cc1)N1CCN(c2nc(-c3cccs3)nc3ccccc23)CC1	5%	0.45µM*	-9	-7%	10%	?
O=C(NNC(=S)NCCc1ccccc1)c1ccc(Br)s1	9%	16%	4	35µM*	9%	-2%
